Source: PubChem BioAssay AID1159580 (chemical genetic matrix, 2015)
Values joined by “and” are separate entries in the source; they are usually repeats but may differ in a detail not shown here. Identical values can stand only once. Among all 5,500 compounds or so, about 2,000 (36%) were called active. About 18% were inconclusive and are not listed. No stated cut-off is given here; in the data, active means normalized growth mostly below about 0.91 (no sharp cut-off); inconclusive means no clear call, values can overlap the other calls; inactive means mostly above about 0.92. The list shows a part of the results.

Assay: chemical genetic growth profiling, strain panel (AID 1159580);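 further: tested at 20 µM; growth read once vehicle control cultures reached saturation at 30 °C; 1 = growth at the plate median or of vehicle wells; lower values mean less growth of the strain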
Details: S. cerevisiae deletion strains, growth OD

Measured: normalized growth

CC[N+](C)(C)c1cccc(O)c1
inactive: locus YAL013W, strain DEP1, hits give low values 0.992 and 1.06 | locus YAL021C, strain ccr4, hits give low values 1.02 | locus YAL026C, strain drs2, hits give low values 0.993 | locus YAL030W, strain snc1, hits give low values 1.01 | locus YAL040C, strain CLN3, hits give low values 0.997 | locus YBL061C, strain skt5, hits give low values 1 | locus YBR009C, strain hhf1, hits give low values 0.964 | locus YBR021W, strain FUR4, hits give low values 0.996 | locus YBR023C, strain chs3, hits give low values 1.02 | locus YBR171W, strain sec66, hits give low values 1 | locus YBR229C, strain ROT2, hits give low values 0.983 | locus YBR231C, strain swc5, hits give low values 1.03 | locus YBR279W, strain paf1, hits give low values 1.01 | locus YCL011C, strain gbp2, hits give low values 1.02 | locus YCL016C, strain dcc1, hits give low values 1.02 | locus YCL029C, strain bik1, hits give low values 0.966 | locus YCL061C, strain MRC1 (second series), hits give low values 1 | locus YCL061C, strain MRC1, hits give low values 1.02 | locus YCL069W, strain vba3, hits give low values 1.01 | locus YCR088W, strain abp1, hits give low values 1.01 | locus YDL005C, strain med2, hits give low values 1.02 | locus YDL035C, strain GPR1, hits give low values 1.01 | locus YDL040C, strain nat1, hits give low values 1.01 | locus YDL074C, strain BRE1, hits give low values 0.984 | locus YDL101C, strain DUN1, hits give low values 0.979 | locus YDL134C, strain PPH21, hits give low values 0.984 | locus YDL185W, strain tfp1, hits give low values 0.972 | locus YDL192W, strain arf1, hits give low values 0.992 | locus YDR001C, strain nth1, hits give low values 1 | locus YDR069C, strain doa4, hits give low values 1.02 | locus YDR101C, strain arx1, hits give low values 0.966 | locus YDR137W, strain rgp1, hits give low values 1.04 | locus YDR150W, strain NUM1, hits give low values 0.996 and 1 | locus YDR159W, strain sac3, hits give low values 0.993 | locus YDR162C, strain NBP2, hits give low values 0.999 | locus YDR195W, strain ref2 1.01 | locus YDR297W, strain sur2, hits give low values 1.01 | locus YDR318W, strain mcm21, hits give low values 0.971 | locus YDR334W, strain swr1, hits give low values 1.01 | locus YDR335W, strain msn5, hits give low values 1.01 | locus YDR363W, strain ESC2, hits give low values 1.01 | locus YDR388W, hits give low values 0.978 | locus YDR392W, strain spt3, hits give low values 0.92 | locus YDR502C, strain sam2, hits give low values 0.975 | locus YEL003W, strain gim4, hits give low values 0.995 | locus YEL037C, strain rad23, hits give low values 0.999 | locus YEL061C, strain CIN8 (second series), hits give low values 1.01 | locus YEL061C, strain CIN8, hits give low values 0.994 | locus YER002W, strain NOP16, hits give low values 0.998 | locus YER015W, strain faa2, hits give low values 0.999 | locus YER016W, strain bim1, hits give low values 1.01 | locus YER110C, hits give low values 0.97 | locus YER111C, strain swi4, hits give low values 0.998 | locus YER155C, strain BEM2 (second series), hits give low values 1.02 | locus YER155C, strain BEM2, hits give low values 0.949 | locus YER167W, strain BCK2, hits give low values 0.995 | locus YFR010W, strain ubp6, hits give low values 1 | locus YGL078C, strain dbp3, hits give low values 0.982 | locus YGL086W, strain mad1, hits give low values 1 | locus YGL167C, strain pmr1, hits give low values 1.01 | locus YGL173C, strain kem1, hits give low values 1.02 | locus YGL227W, strain vid30, hits give low values 1.02 | locus YGL240W, strain doc1, hits give low values 1.03 | locus YGL248W, strain PDE1, hits give low values 0.997 | locus YGL253W, strain hxk2, hits give low values 1.02 | locus YGR078C, strain PAC10, hits give low values 0.995 and 0.986 | locus YGR135W, strain pre9, hits give low values 0.973 | locus YGR229C, strain SMI1, hits give low values 1.01 | locus YGR252W, strain gcn5, hits give low values 1.06 | locus YHR013C, strain ard1, hits give low values 1.06 | locus YHR027C, strain rpn1, hits give low values 1.01 | locus YHR030C, strain SLT2, hits give low values 0.988 and 1.01 | locus YHR079C, strain IRE1 (second series), hits give low values 0.982 | locus YHR079C, strain IRE1, hits give low values 0.99 | locus YHR094C, strain hxt1, hits give low values 0.976 | locus YHR129C, strain ARP1, hits give low values 0.987 | locus YHR142W, strain chs7, hits give low values 1 | locus YHR200W, strain rpn10, hits give low values 0.968 | locus YIL066C, strain RNR3, hits give low values 0.985 | locus YIL073C, strain SPO22, hits give low values 0.982 | locus YIL125W, strain kgd1, hits give low values 0.997 | locus YIR030C, strain dcg1, hits give low values 0.974 | locus YJL092W, strain hpr5, hits give low values 1.01 | locus YJL095W, strain BCK1 (second series), hits give low values 1.01 | locus YJL095W, strain BCK1, hits give low values 0.973 and 1.02 | locus YJL115W, strain asf1, hits give low values 1.01 | locus YJL129C, strain trk1, hits give low values 1.02 | locus YJL134W, strain LCB3, hits give low values 0.991 | locus YJL154C, strain vps35, hits give low values 1 | locus YJL164C, strain tpk1, hits give low values 0.996 | locus YJL166W, strain qcr8, hits give low values 1.04 | locus YJL168C, strain set2, hits give low values 0.979 | locus YJL187C, strain SWE1 (second series), hits give low values 0.977 | locus YJL187C, strain SWE1, hits give low values 1.01 | locus YJR043C, strain POL32, hits give low values 0.984 | locus YJR066W, strain TOR1, hits give low values 0.931
